# Test results taken from ChEMBL document CHEMBL3988442, “University of Dundee, Small-Polar-MMV Screening Library” (2021).
# For part of these data: Results with a measured potency or affinity are listed apart.
# Experiments:
# Design in all cases: scale not given: direction of the effect not stated beside the values
# [1] = molecular target: Protein translocase subunit SecA (Escherichia coli (strain K12)) (UniProt P10408); test: Assay to Identify E. coli SecA ATPase Inhibitors; type: functional; conditions: 30 µM
# [2] = molecular target: T1, Ubiquitin-activating enzyme e1, putative (Leishmania donovani (strain BPK282A1)) (UniProt E9BSI1); test: Leishmania donovani Ubiquitin Activating Enzyme (LdE1); type: functional; conditions: 30 µM
# T1 sequence (whole entry): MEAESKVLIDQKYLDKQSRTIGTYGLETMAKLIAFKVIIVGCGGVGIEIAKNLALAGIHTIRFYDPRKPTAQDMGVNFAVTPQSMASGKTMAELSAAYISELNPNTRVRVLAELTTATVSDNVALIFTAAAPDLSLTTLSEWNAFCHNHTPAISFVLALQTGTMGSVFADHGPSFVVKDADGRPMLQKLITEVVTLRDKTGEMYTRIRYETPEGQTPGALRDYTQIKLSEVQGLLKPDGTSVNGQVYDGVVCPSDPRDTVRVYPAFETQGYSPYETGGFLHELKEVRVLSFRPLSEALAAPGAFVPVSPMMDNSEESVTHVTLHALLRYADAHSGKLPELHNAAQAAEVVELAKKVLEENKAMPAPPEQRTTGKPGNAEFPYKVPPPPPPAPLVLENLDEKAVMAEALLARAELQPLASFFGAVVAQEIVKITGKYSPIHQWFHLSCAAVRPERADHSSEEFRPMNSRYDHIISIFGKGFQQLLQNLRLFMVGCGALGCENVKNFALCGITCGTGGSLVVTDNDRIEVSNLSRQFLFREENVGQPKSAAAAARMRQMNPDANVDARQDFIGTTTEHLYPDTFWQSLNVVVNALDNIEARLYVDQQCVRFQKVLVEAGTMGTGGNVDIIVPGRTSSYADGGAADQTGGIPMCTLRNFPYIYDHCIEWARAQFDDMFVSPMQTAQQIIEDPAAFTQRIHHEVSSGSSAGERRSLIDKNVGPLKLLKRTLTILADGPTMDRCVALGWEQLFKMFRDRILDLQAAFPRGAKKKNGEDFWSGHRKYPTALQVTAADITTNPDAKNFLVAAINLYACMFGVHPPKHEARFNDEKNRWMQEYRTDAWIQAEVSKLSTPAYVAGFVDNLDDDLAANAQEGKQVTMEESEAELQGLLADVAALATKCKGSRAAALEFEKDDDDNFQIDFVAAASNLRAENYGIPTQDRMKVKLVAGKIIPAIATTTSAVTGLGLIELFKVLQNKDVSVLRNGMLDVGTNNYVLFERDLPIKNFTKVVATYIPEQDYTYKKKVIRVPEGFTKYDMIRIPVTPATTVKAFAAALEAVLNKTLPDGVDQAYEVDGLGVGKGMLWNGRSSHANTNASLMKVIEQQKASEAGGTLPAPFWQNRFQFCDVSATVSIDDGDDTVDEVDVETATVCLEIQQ
# [3] = molecular target: AMP-activated protein kinase, AMPK (Homo sapiens) (UniProt P54646+O43741+P54619+Q9UGJ0+Q9Y478+Q13131+Q9UGI9); test: AMP-dependent Kinase enzyme assay. An in vitro enzyme assay that detects ADP turnover that is directly proportional to AMPK activity. This uses naive AMPK that is activated during the assay with MK-8722; type: functional; conditions: 30 µM
# [4] = molecular target: Sialic acid-binding Ig-like lectin 9 (Homo sapiens) (UniProt Q9Y336); test: Hs-Siglec9 ALPHAscreen SOP 20170721; conditions: 10 µM
# Trypanosoma cruzi = test: Trypanosoma cruzi phosphomannomutase and mannose-1-phosphate guanylyltransferase assay; type: functional; conditions: 10 µM
# [5] = molecular target: T2, Arginase-2, mitochondrial (Homo sapiens) (UniProt P78540); test: in vitro enzyme assay to detect the production of urea directly proportional to the activity of Arginase II; type: functional; conditions: 33.3 µM; note: in the data most compounds retested in dose-response had high values
# T2 sequence (whole entry): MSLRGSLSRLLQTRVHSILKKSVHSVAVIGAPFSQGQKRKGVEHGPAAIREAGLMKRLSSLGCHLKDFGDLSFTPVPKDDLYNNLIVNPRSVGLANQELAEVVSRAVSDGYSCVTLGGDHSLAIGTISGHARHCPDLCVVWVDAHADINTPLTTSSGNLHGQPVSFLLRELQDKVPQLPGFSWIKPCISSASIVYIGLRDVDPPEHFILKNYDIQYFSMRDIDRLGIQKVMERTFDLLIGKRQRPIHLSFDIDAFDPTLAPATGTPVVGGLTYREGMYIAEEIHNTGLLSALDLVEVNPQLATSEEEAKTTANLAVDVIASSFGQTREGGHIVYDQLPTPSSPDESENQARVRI
# [6] = molecular target: T3, Proteasome subunit beta (Trypanosoma cruzi) (UniProt O96673); test: Trypanosoma cruzi proteasome chymotrypsin-like activity (TcProtChymo) assay.; note: in the data most compounds retested in dose-response had high values; type: functional; conditions: 9.37 µM
# T3 sequence (whole entry): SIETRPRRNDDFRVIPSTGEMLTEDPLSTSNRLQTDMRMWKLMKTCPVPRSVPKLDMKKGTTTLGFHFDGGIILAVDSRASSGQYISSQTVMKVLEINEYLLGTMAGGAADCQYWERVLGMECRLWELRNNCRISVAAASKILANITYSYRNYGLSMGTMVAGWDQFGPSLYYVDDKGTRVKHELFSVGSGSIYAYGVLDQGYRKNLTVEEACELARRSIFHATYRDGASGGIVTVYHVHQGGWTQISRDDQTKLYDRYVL
# Homo sapiens = organism: Homo sapiens; test: To identify inhibition of the IFN signalling (Jak-Stat) pathway via expression of an eGFP reporter gene under the control of an IFN-stimulated response element (ISRE) containing MxA promoter.; type: functional; conditions: 30 µM
# [7] = molecular target: T4, Tyrosyl-tRNA synthetase, putative (Trypanosoma cruzi (strain CL Brener)) (UniProt Q4DSP6); test: Trypanosoma cruzi tyrosyl tRNA synthetase (TcYRS) _High Tyrosine SOP; type: functional; conditions: 30 µM; note: in the data most compounds retested in dose-response had high values
# T4 sequence (whole entry): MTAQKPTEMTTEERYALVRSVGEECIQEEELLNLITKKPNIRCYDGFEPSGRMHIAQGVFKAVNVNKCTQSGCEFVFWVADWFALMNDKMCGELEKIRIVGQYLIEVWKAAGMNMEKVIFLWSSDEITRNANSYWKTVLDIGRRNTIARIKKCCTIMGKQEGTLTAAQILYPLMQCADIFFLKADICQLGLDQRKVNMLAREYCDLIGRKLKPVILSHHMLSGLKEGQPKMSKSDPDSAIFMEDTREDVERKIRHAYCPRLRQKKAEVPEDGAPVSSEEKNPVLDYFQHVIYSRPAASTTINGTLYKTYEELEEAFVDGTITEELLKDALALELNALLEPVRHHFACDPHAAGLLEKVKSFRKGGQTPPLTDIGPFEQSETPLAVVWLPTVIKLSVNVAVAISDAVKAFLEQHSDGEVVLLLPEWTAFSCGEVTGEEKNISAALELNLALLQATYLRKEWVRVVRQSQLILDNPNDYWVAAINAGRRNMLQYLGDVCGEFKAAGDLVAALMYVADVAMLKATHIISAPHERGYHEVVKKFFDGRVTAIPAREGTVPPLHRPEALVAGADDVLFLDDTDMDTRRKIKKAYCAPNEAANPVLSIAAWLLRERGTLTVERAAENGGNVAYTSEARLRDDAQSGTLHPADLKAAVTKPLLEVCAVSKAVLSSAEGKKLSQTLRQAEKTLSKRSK
# [8] = molecular target: T4, Tyrosyl-tRNA synthetase, putative (Trypanosoma cruzi (strain CL Brener)); test: Trypanosoma cruzi tyrosyl tRNA synthetase (TcYRS) SOP; type: functional; conditions: 30 µM
# [9] = molecular target: Chromo domain-containing protein 1 (Saccharomyces cerevisiae (strain ATCC 204508 / S288c) (Baker's yeast)) (UniProt P32657); test: ScCHD-1 Enzyme Inhibition Assay; type: functional; conditions: 30 µM; note: in the data most compounds retested in dose-response had high values
# Chromo domain-containing protein 1 (Saccharomyces cerevisiae (strain ATCC 204508 / S288c) (Baker's yeast)), sequence (P32657 whole entry, the tested form may be a part): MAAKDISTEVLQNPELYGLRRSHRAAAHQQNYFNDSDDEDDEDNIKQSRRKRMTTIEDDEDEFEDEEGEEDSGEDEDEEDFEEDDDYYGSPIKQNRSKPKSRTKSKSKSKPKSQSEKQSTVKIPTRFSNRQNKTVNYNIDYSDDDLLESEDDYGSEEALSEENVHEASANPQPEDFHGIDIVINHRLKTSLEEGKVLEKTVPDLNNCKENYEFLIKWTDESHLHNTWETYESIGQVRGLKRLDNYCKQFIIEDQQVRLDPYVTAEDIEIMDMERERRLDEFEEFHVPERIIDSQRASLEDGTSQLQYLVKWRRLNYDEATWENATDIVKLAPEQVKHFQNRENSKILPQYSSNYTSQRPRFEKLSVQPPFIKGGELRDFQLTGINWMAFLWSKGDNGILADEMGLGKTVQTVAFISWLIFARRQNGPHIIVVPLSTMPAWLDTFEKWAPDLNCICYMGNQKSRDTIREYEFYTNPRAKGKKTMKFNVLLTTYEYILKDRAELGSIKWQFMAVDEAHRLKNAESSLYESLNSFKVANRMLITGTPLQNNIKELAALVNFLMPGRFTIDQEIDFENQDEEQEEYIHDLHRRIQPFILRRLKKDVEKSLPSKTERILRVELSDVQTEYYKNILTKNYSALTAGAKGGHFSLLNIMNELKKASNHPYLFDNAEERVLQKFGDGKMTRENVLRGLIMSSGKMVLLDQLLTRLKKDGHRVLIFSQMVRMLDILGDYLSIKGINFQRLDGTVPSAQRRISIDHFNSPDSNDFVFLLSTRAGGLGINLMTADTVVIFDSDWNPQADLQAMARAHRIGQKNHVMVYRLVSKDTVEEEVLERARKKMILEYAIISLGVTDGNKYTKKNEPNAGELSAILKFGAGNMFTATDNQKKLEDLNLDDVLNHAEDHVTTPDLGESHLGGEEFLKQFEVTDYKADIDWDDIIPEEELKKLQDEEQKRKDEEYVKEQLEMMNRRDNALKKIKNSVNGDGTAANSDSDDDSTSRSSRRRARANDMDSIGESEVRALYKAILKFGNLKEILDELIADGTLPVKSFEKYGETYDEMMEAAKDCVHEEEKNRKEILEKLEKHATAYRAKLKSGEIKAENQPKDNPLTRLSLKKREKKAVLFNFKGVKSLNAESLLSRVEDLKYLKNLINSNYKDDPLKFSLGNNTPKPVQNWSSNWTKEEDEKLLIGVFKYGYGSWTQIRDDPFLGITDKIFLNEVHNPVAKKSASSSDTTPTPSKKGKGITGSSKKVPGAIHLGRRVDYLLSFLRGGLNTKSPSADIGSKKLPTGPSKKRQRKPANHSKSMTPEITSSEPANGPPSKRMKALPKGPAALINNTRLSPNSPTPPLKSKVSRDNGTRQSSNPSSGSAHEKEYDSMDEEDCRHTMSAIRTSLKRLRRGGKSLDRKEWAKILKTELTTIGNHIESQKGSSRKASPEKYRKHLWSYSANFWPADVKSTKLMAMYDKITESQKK
# Sialic acid-binding Ig-like lectin 9 (Homo sapiens), sequence (Q9Y336 whole entry): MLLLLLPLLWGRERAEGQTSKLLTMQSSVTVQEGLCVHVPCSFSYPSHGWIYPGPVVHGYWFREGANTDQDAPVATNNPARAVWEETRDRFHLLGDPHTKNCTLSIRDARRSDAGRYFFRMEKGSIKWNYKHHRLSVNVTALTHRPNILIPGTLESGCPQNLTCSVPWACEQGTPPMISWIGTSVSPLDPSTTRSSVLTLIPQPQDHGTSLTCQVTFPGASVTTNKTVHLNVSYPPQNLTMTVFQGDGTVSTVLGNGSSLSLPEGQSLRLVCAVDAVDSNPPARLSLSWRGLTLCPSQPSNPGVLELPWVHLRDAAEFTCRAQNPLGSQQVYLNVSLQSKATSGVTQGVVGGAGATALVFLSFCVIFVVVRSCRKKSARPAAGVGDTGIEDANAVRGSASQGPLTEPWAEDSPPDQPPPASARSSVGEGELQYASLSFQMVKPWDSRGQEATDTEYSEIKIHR
# Protein translocase subunit SecA (Escherichia coli (strain K12)), sequence (P10408 whole entry): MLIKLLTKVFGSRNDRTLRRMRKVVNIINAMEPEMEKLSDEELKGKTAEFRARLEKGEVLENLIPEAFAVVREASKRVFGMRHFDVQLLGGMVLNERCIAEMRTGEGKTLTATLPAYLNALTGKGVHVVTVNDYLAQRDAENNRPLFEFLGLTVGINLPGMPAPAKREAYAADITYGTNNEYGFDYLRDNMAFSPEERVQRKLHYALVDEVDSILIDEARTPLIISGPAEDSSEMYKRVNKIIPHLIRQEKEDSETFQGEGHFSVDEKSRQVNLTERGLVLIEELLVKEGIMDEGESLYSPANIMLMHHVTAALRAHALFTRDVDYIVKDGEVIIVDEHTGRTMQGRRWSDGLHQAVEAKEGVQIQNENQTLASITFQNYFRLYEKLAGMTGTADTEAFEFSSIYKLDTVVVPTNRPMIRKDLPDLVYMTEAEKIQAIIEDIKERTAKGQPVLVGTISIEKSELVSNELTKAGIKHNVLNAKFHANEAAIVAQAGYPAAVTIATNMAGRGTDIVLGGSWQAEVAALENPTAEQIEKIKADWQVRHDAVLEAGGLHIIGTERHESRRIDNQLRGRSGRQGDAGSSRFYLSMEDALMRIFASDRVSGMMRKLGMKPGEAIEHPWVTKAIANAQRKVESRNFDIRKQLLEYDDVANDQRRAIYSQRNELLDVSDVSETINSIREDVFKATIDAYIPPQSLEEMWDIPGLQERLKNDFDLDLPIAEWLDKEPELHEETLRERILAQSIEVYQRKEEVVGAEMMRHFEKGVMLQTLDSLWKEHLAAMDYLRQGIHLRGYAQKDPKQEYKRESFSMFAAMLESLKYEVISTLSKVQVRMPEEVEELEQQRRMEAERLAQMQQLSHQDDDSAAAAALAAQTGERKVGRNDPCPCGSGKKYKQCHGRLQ
SMILES,Percent Effect [1] [%],Percent Effect [2] [%],Percent Effect [3] [%],Percent Effect [4] [%],Percent Effect (Trypanosoma cruzi) [%],Percent Effect [5] [%],Percent Effect [6] [%],Percent Effect (Homo sapiens) [%],Percent Effect [7] [%],Percent Effect [8] [%],Percent Effect [9] [%]
CN(C)C(=O)C1CCCN1CCCNC(=O)c1ccccc1F (centres undefined),-2.29,8.22,-4.32,2.43,-0.783,0.909,15.6,12.8,5.38,12.5,-3.39
Cc1nn(C)c2c(NCc3cccnc3)nc(C3CC3)nc12,-3.37,15.6,11.8,13.7,5.61,24.8,12.8,12.8,1.07,13.6,0.869
C[C@@H]1CN(C2(C(=O)N3CCCCCC3)Cc3ccccc3C2)C[C@H](C)O1,-2.48,6.94,-6.6,11,6.51,3.97,-0.702,-2.77,2.1,2.56,-1.63
CC(C)CN1CCc2[nH]cnc2C12CCN(C(=O)c1cccnc1)CC2,-8.51,0,-4.57,3.2,-3.99,-1.56,14.3,12.4,-3.83,-6.17,-6.87
CC1CCN(CCNC(=O)c2cncnc2C(C)C)CC1,0.314,4.17,-2.65,-7.34,-5.34,2.21,11.1,0.616,1.05,5.13,-2.34
Cc1csc(N2CCN(CCc3ccccn3)CC2C)n1 (centres undefined),-0.657,8.22,-7.28,9.14,6.07,-3.64,4.79,17.9,4.3,5,-1.43
CCc1nc(C2CCCN(C(=O)c3ccc(OC(C)C)nc3)C2)no1 (centres undefined),-8.81,5.2,-0.62,-8.98,-3.43,3.16,1.05,15.9,-0.952,0,-17.8
CCCOc1cccc(CNC(=O)CN2CCN(C)CC2C)c1 (centres undefined),-1.3,13.5,-7.22,15,1.02,-6.47,1.98,14.1,3.96,15.8,-9.26
O=C(COc1coc(CN2CCCCC2)cc1=O)NCc1ccccc1,-1.81,7.89,6.63,2.03,-4.38,-4.73,18.5,-0.295,4.25,10.4,-5.41
